Laboratory results from PubChem BioAssay (NCI).
“And” between values parts separate entries of the source, which are not always exact repeats. Identical values can stand only once. This is part of a sample that, as a whole, favours compounds with a hit. Of some 79,000 tested, about 15% had one in any assay. More than one record can exist for a structure, and the calls need not agree. The source made the active and inactive calls. No stated cut-off is given here; in the data, active means growth inhibition above about 70%; inactive means the rest.

Experiments:
[1] = NCI Yeast Anticancer Drug Screen. Data for the rad52 strain (AID 147);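 further: 0% = growth of vehicle-treated control cultures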; conditions: S. cerevisiae rad52 mutant growth inhibition, stronger effect = higher value
How it was run: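 Yeast strain carrying a DNA damage repair alteration was exposed to test compounds. Growth inhibition was measured relative to vehicle-treated controls.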

[2] = NCI Yeast Anticancer Drug Screen. Data for the wt1 strain (AID 149);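 further: 0% = growth of vehicle-treated wt1 cultures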; conditions: S. cerevisiae wt1 strain (SPY 50644) growth inhibition, stronger effect = higher value
How it was run: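 Measured: growth of wt1 yeast under compound versus vehicle treatment, reported as inhibition.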

[3] = NCI Yeast Anticancer Drug Screen. Data for the mgt1 strain (AID 153); conditions: S. cerevisiae mgt1 mutant growth inhibition, stronger effect = higher value
How it was run: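 Yeast mgt1 strain (DNA repair/cell-cycle alteration panel) exposed to compounds; growth inhibition measured relative to vehicle-treated controls.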

[4] = NCI Yeast Anticancer Drug Screen. Data for the rad50 strain (AID 155);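 further: 0% = growth of vehicle-only cultures of the same strain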; conditions: S. cerevisiae rad50 strain growth inhibition, stronger effect = higher value
How it was run: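 Growth of the mutant yeast was measured after compound exposure and referenced to vehicle-treated cultures.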

[5] = NCI Yeast Anticancer Drug Screen. Data for the mec2-1 strain (AID 157); conditions: S. cerevisiae mec2-1 strain, stronger effect = higher value
How it was run: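 mec2-1 yeast strain, carrying an alteration in DNA damage repair or cell cycle control, was exposed to compounds; growth inhibition was measured relative to vehicle-treated controls.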

[6] = NCI Yeast Anticancer Drug Screen. Data for the rad14 strain (AID 159);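 further: 0% = growth of vehicle-treated control cultures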; conditions: S. cerevisiae rad14 strain growth inhibition, stronger effect = higher value
How it was run: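 Here, inhibition of yeast growth was measured after compound exposure, using a strain with a genetic defect in DNA damage repair and vehicle-treated cultures as the reference.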

[7] = NCI Yeast Anticancer Drug Screen. Data for the sgs1 mgt1 strain (AID 161);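 further: 0% = growth of cultures given vehicle only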; conditions: S. cerevisiae sgs1 mgt1 strain, stronger effect = higher value
How it was run: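 Percent growth inhibition was derived by comparing compound-exposed mutant yeast with vehicle-exposed cultures. The strain carries alterations in DNA damage repair.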

[8] = NCI Yeast Anticancer Drug Screen. Data for the CLN2oe strain (AID 163);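 further: 0% = growth of vehicle-only control cultures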; conditions: S. cerevisiae CLN2oe strain, stronger effect = higher value
How it was run: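 Yeast cells carrying a defined cell-cycle control alteration were exposed to test compounds. Growth inhibition was scored against vehicle-treated control cultures.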

[9] = NCI Yeast Anticancer Drug Screen. Data for the bub3 strain (AID 167); conditions: S. cerevisiae bub3 mutant strain, stronger effect = higher value
How it was run: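 Whole-cell yeast assay. The mutant strain was incubated with compounds, and growth inhibition was determined by comparison with vehicle-treated cells.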

[10] = NCI Yeast Anticancer Drug Screen. Data for the wt2 strain (AID 169);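 further: 0% = growth of vehicle-treated yeast cultures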; conditions: S. cerevisiae wt2 strain growth inhibition, stronger effect = higher value
How it was run: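 Yeast cells were exposed to test compounds, and growth inhibition was measured relative to vehicle-treated controls.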

[11] = NCI Yeast Anticancer Drug Screen. Data for the mlh1 strain (AID 171);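 further: 0% = growth of vehicle-treated control cultures of the same strain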; conditions: S. cerevisiae mlh1 strain growth inhibition, stronger effect = higher value
How it was run: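 Yeast carrying a defined genetic alteration in DNA damage repair or cell cycle control were exposed to test compounds. Growth inhibition was measured relative to vehicle-treated controls.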

[12] = NCI Yeast Anticancer Drug Screen. Data for the mlh1 rad18 strain (AID 175); conditions: S. cerevisiae mlh1 rad18 strain growth inhibition, stronger effect = higher value
How it was run: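 Growth inhibition of the yeast strain was measured after compound exposure and expressed relative to vehicle-treated controls. The strain carries defined defects in DNA damage repair.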

[13] = NCI Yeast Anticancer Drug Screen. Data for the rad18 strain (AID 177); conditions: S. cerevisiae rad18 mutant growth inhibition, stronger effect = higher value
How it was run: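 Yeast carrying a defined DNA damage repair alteration were exposed to compounds. Growth inhibition was expressed relative to vehicle-treated controls.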

[14] = NCI Yeast Anticancer Drug Screen. Data for the rad50EPP+ strain (AID 151);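 further: 0% = growth of vehicle-treated control cultures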; conditions: S. cerevisiae rad50 mutant strain, stronger effect = higher value
How it was run: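 Yeast strain carrying rad50 alteration (rad50EPP+) exposed to compounds; growth inhibition measured relative to vehicle-treated controls.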

[15] = NCI Yeast Anticancer Drug Screen. Data for the cln2 rad14 strain (AID 165);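 further: 0% = growth equal to vehicle treated cultures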; conditions: S. cerevisiae cln2 rad14 strain, stronger effect = higher value
How it was run: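 Yeast carrying cln2 and rad14 alterations (cell cycle control and DNA damage repair) were exposed to compounds. Growth inhibition was measured against vehicle-treated controls.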

[16] = NCI Yeast Anticancer Drug Screen. Data for the sgs1 strain (AID 173);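 further: 0% = growth of vehicle-only control cultures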; conditions: S. cerevisiae sgs1 mutant, stronger effect = higher value
How it was run: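 Yeast mutant strains carrying defined defects in DNA damage repair or cell cycle control were exposed to test compounds. Growth inhibition was scored against vehicle-treated controls.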

[17] = at 5.0 µM (retest, dose inferred, filed as 0.5)
[18] = at 50.0 µM (retest, dose inferred, filed as 5.0)

Measured: growth inhibition

O=C1C=C(Cl)C(=O)N1c1cccc(Cl)c1
active: [1]; at 3.7 µM 89% | [1]; at 11.0 µM 99% | [1]; at 33.0 µM 99% | [1]; at 100.0 µM 99% | [2]; at 3.7 µM 97% | [2]; at 11.0 µM 100% | [2]; at 33.0 µM 99% | [2]; at 100.0 µM 100% | [3]; at 11.0 µM 99% | [3]; at 33.0 µM 99% | [3]; at 100.0 µM 100% | [4]; at 3.7 µM 86% | [4]; [17] 87% | [4]; at 11.0 µM 99% | [4]; at 33.0 µM 99% | [4]; [18] 97% | [4]; at 50.0 µM 99.5% | [4]; at 100.0 µM 99% | [5]; at 11.0 µM 99% | [5]; at 33.0 µM 100% | [5]; [18] 99% | [5]; at 50.0 µM 99.6% | [5]; at 100.0 µM 99% | [6]; at 3.7 µM 97% | [6]; at 11.0 µM 100% | [6]; at 33.0 µM 100% | [6]; at 100.0 µM 100% | [7]; [18] 99% | [7]; at 50.0 µM 99.5% | [8]; at 11.0 µM 99% | [8]; at 33.0 µM 99% | [8]; at 100.0 µM 99% | [9]; at 3.7 µM 93% | [9]; at 11.0 µM 99% | [9]; at 33.0 µM 99% | [9]; [18] 98% | [9]; at 50.0 µM 99.5% | [9]; at 100.0 µM 100% | [10]; at 3.7 µM 99% | [10]; at 11.0 µM 100% | [10]; at 33.0 µM 100% | [10]; at 100.0 µM 100% | [11]; at 11.0 µM 99% | [11]; at 33.0 µM 100% | [11]; at 100.0 µM 100% | [12]; [18] 95% | [12]; at 50.0 µM 99.5% | [13]; at 11.0 µM 99% | [13]; at 33.0 µM 99% | [13]; at 100.0 µM 99%
inactive: [1]; at 1.2 µM 6% | [2]; at 1.2 µM 12% | [3]; at 1.2 µM -3% | [3]; at 3.7 µM 67% | [4]; at 1.2 µM 11% | [5]; at 1.2 µM -6% | [5]; at 3.7 µM 63% | [5]; [17] 8% | [6]; at 1.2 µM 34% | [7]; [17] 11% | [8]; at 1.2 µM -13% | [8]; at 3.7 µM 33% | [9]; at 1.2 µM 55% | [9]; [17] 65% | [10]; at 1.2 µM 30% | [11]; at 1.2 µM -11% | [11]; at 3.7 µM 58% | [12]; [17] 0% | [13]; at 1.2 µM -1% | [13]; at 3.7 µM 36%

CN(C)CCOC1(Cc2ccc(F)cc2)CCC(C(C)(C)C)CC1 (stereo not drawn)
38.3% (inactive) and 99.1% (active): [4]; at 50.0 µM
56% (inactive) and 99% (active): [9]; [18]
18.8% (inactive) and 99.2% (active): [5]; at 50.0 µM
65% (inactive) and 92% (active): [4]; [18]
-1% (inactive) and 92% (active): [5]; [18]
15.3% (inactive) and 99.3% (active): [15]; at 50.0 µM
inactive: [1]; at 1.2 µM 8% | [1]; at 3.7 µM 5% | [1]; at 11.0 µM -4% | [1]; at 33.0 µM 7% | [2]; at 1.2 µM 10% | [2]; at 3.7 µM 6% | [2]; at 11.0 µM -11% | [2]; at 33.0 µM -5% | [14]; at 1.2 µM -1% | [14]; at 3.7 µM -13% | [14]; at 11.0 µM -27% | [14]; at 33.0 µM -61% | [14]; at 100.0 µM 68% | [4]; at 1.2 µM -10% | [4]; at 3.7 µM 6% | [4]; [17] 4% and -18% | [4]; at 11.0 µM 14% | [4]; at 33.0 µM 53% | [5]; at 1.2 µM -12% | [5]; at 3.7 µM -10% | [5]; [17] -12% and -13% | [5]; at 11.0 µM -8% | [5]; at 33.0 µM 19% | [6]; at 1.2 µM 6% | [6]; at 3.7 µM 7% | [6]; at 11.0 µM 10% | [6]; at 33.0 µM 66% | [7]; [17] -1% and -5% | [8]; at 1.2 µM -5% | [8]; at 3.7 µM -5% | [8]; at 11.0 µM -5% | [8]; at 33.0 µM -2% | [15]; [17] 17% and -22% | [15]; [18] 34% and 51% | [9]; at 1.2 µM -4% | [9]; at 3.7 µM -4% | [9]; [17] 10% and -19% | [9]; at 11.0 µM -1% | [9]; at 33.0 µM 7% | [10]; at 1.2 µM 1% | [10]; at 3.7 µM -1% | [10]; at 11.0 µM -1% | [10]; at 33.0 µM 16% | [11]; at 1.2 µM 2% | [11]; at 3.7 µM 7% | [11]; at 11.0 µM 11% | [11]; at 33.0 µM 58% | [16]; at 1.2 µM 32% | [16]; at 3.7 µM 16% | [16]; at 11.0 µM 18% | [16]; at 33.0 µM 56% | [12]; [17] 7% and -11% | [13]; at 1.2 µM -9% | [13]; at 3.7 µM -23% | [13]; at 11.0 µM -2% | [13]; at 33.0 µM 18%
46.3% (inactive) and 99.2% (active): [9]; at 50.0 µM
active: [1]; at 100.0 µM 98% | [2]; at 100.0 µM 95% | [4]; at 100.0 µM 97% | [5]; at 100.0 µM 98% | [6]; at 100.0 µM 98% | [7]; [18] 75% and 83% | [7]; at 50.0 µM 92.8% and 99.1% | [8]; at 100.0 µM 98% | [9]; at 100.0 µM 98% | [10]; at 100.0 µM 99% | [11]; at 100.0 µM 98% | [16]; at 100.0 µM 99% | [12]; [18] 94% and 99% | [12]; at 50.0 µM 97.8% and 99.3% | [13]; at 100.0 µM 98%
